Screening results: PubChem, C. David Weaver Laboratory, Vanderbilt University
This is one part of a sample in which hits are shown more often than they occur.
GIRK2 act = activators of human GIRK2 potassium channels | HEK293-GIRK2 thallium flux, Thallos fluorescence, MPD | calls only for hits at 25 µM | 63,000 compounds, 0.05% hits; call rule not given here
Target sequence (P48051 whole entry, looked up): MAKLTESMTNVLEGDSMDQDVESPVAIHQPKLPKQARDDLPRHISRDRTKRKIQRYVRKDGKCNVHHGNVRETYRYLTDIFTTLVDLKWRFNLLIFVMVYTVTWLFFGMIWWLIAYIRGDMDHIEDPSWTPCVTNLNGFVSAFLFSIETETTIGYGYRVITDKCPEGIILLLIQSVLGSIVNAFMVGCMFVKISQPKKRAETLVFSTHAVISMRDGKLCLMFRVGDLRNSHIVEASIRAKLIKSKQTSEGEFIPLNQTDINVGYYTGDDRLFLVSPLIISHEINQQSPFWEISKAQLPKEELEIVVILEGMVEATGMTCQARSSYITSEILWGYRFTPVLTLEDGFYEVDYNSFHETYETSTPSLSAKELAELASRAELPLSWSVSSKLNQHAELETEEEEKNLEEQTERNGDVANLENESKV
Calls only; 0 = inactive; + = active, no number.

SMILES | GIRK2 act
COc1ccccc1N1CCN(c2nccnc2SCC(=O)Nc2ccc(Cl)cc2)CC1 | 0
Cc1c(C(=O)O)nnn1-c1ccc(Br)cc1Cl | 0
Cc1ccc(CNC(=O)Cn2nc3c(N4CCOCC4)nccn3c2=O)cc1 | 0
COc1cc(OC)c(NC(=O)c2nnn(-c3ccccc3C)c2-c2ccncc2)cc1Cl | +
COC(=O)N1CCc2ccc(Br)cc2C1C(=O)Nc1ccc(SC)cc1 (stereo not given) | 0
NC(=O)CNC(=O)c1cccc(-n2ccc3ccccc32)c1 | 0
COc1ccc(OC)c(-c2cc(C(=O)NCC(c3ccco3)N(C)C)n(C)n2)c1 (stereo not given) | 0
Cc1cc(NC(=O)CCCc2ccccc2)n(-c2nc3c(cnn3-c3ccc(Cl)cc3)c(=O)[nH]2)n1 | 0
COc1ccc(CCS(=O)(=O)Nc2cc3c4c(c2)CC(=O)N4CCC3)cc1 | 0
Cc1cc(C)n(-c2cc(NC(=O)CSc3ccncc3)ncn2)n1 | 0
O=C(Nc1ccccc1-c1ccc(=O)[nH]n1)c1ccc2c(c1)OCO2 | 0
CC(=O)Oc1ccc2c(c1)O/C(=C\c1ccc(Cl)cc1Cl)C2=O | 0
Cc1noc(-c2cccnc2N2CCC(NC(=O)C3(c4ccccc4)CC3)CC2)n1 | 0
Cc1c(C(=O)Nc2ccc3c(c2)OCO3)nnn1-c1nc(-c2ccccc2)cs1 | 0
CCn1c(=N)c(S(=O)(=O)c2ccc(F)cc2)cc2c(=O)n3cc(C)ccc3nc21 | 0
O=C(Cn1ccc2ccccc21)NC1CCN(Cc2ccccc2)CC1 | +
CCOC(=O)c1cn[nH]c1S(=O)(=O)N1CCN(c2ccc(C(C)=O)cc2)CC1 | 0
C=CCNc1oc(-c2ccc(COc3ccc(OC)cc3)o2)nc1C#N | 0
CCOC(=O)c1cn[nH]c1S(=O)(=O)N1CCN(c2cccc(C)c2)C(C)C1 (stereo not given) | +
O=C(Nc1ccccc1)OC1CCCC(NC(=O)C2CCCC2)C1 (stereo not given) | 0
Cc1cccc(C)c1OCCCCn1c(CO)nc2ccccc21 | 0
Cc1ccc(N2CC(C(=O)NC3(c4nc(C)no4)CCCCC3)CC2=O)c(C)c1 (stereo not given) | 0
Cc1ccccc1-n1nnc(C(=O)NCc2ccc(Br)cc2)c1-c1ccncc1 | 0
CCOCC(=O)NCCC(O)c1ccoc1 (stereo not given) | 0
CCN(CC)c1ccc(-c2noc(CN3CCN(c4ccccc4Cl)CC3)n2)cn1 | 0
SMILES | GIRK2 act
CS(=O)(=O)c1ccc2nc(N(Cc3ccco3)C(=O)c3ccc(Br)s3)sc2c1 | 0
COc1ccc(OS(=O)(=O)c2ccc(-c3csc(C)n3)s2)cc1 | 0
Cc1ccc(C)c(S(=O)(=O)NCC(=O)Nc2ccc(F)cc2)c1 | 0
O=C(Nc1ccc(-n2nnc(C(=O)NC3CC3)n2)cc1)c1ccsc1 | 0
O=C(Cn1ccc2ccccc21)Nc1cc(N2CCN(Cc3ccccc3)CC2)ncn1 | 0
COc1ccccc1NC(=O)c1ccc(S(=O)(=O)NCc2cccnc2)o1 | 0
CCC(=O)Nc1ccc(C(=O)NCCNS(=O)(=O)c2ccccc2C(F)(F)F)cc1 | 0
Cc1ccc(-c2noc(CN3C(=O)C(C)Oc4ccccc43)n2)cc1C (stereo not given) | 0
COc1ccc(CNC(=O)c2nnn(Cc3ccccc3)c2N)cc1OC | 0
CC1(C)Cc2cccc(OCC(=O)Nc3cc(-c4ccco4)nn3-c3nc4c(c(=O)[nH]3)CCC4)c2O1 | 0
Cc1cc(C)n(CC2CCN(C(=O)NC(c3ccccc3)c3ccccc3)CC2)n1 | 0
Cc1ccc(-c2cc3c(=O)n(CC(=O)Nc4cccc(C)c4C)ccn3n2)cc1 | 0
CCOC(=O)c1cn[nH]c1S(=O)(=O)Nc1cccc(CC)c1 | 0
Cc1cc(F)ccc1NC(=O)CN1CN(c2cccc(F)c2)c2ncccc2S1(=O)=O | 0
O=C(Nc1ccc(F)cc1)Nc1ccc(Cl)c(N2CCCS2(=O)=O)c1 | 0
COc1cccc(CNC(=O)c2nnn(-c3ccccc3Cl)c2-c2ccncc2)c1 | 0
COc1ccc([N+](=O)[O-])cc1NC(=O)Cc1cccc2ccccc12 | 0
COc1ccc(C(=O)Oc2ccc(/C=C/c3ccncc3)cc2OC)cc1 | 0
O=C(NCc1ccccn1)c1ccc(Cn2ccnc2)cc1 | 0
CCCCOc1ccc(C(=O)N(Cc2ccco2)c2nc3ccc(S(C)(=O)=O)cc3s2)cc1 | 0
COc1ccc(/C=C2\Oc3c(ccc(OC(C)=O)c3C)C2=O)c(OC)c1 | 0
COc1ccccc1-n1nnc(C(=O)NCc2nc3ccccc3n2C)c1-c1ccccn1 | 0
CC(=O)Nc1ccc(C(=O)N2CCN(CC(O)c3cccs3)CC2)cc1 (stereo not given) | 0
CC(C)S(=O)(=O)c1cccc(-c2nnc(NC(=O)Cn3c(=O)oc4ccccc43)o2)c1 | 0
CCOC(=O)Cn1c(=O)c2c(nc3n(-c4ccccc4OC)c(-c4ccccc4)cn23)n(C)c1=O | 0
SMILES | GIRK2 act
CSc1ccc(CNC(=O)c2nnn(-c3ccccc3C)c2-c2ccncc2)cc1 | 0
Cc1cccc(Cn2c(=O)c3c(nc4n(-c5ccccc5O)c(C)cn34)n(C)c2=O)c1 | 0
COc1ccc(NC(=O)c2nnn(-c3ccccc3C)c2-c2ccncc2)c(C)c1 | +
CCn1c(=O)c2c(nc3n(-c4ccccc4OC)c(-c4ccccc4)cn23)n(C)c1=O | +
O=S(=O)(NCc1ncc(-c2ccccc2)[nH]1)c1cccs1 | 0
COc1ccccc1-n1nnc(C(=O)Nc2nc(C)cs2)c1-c1ccccn1 | +
CCOC(=O)N1CCC(NC(=O)Cn2ccc3ccccc32)CC1 | 0
O=C(Cn1c(=O)oc2ccccc21)NCC1(c2cccs2)CC1 | 0
COc1ccccc1-n1c(-c2ccccc2)cn2c3c(=O)n(CC(C)=O)c(=O)n(C)c3nc12 | 0
Cc1ccccc1-n1nnc(C(=O)Nc2nccs2)c1-c1ccncc1 | 0
CN(CC(=O)NC1CC1)c1nc2c(Cl)cccc2s1 | 0
COC(=O)N1CCc2ccc(F)cc2C1C(=O)Nc1cccc(C)n1 (stereo not given) | 0
Cc1noc(C2CCCN2C(=O)CCCc2ccccc2)n1 (stereo not given) | 0
CCN(CC)c1ccc(-c2noc(CN3CCCCC3C)n2)cn1 (stereo not given) | +
CCN(CC)c1ccc(-c2noc(CN3CCSCC3)n2)cn1 | 0
COC(=O)N1CCc2ccc(Br)cc2C1C(=O)Nc1nccs1 (stereo not given) | +
CCCn1c(=O)c2c(nc3n2CC(C(C)(C)C)=NN3)n(C)c1=O | 0
Cc1nc(C)c(-c2ccc(=O)n(CCNC(=O)c3cc4ccccc4oc3=O)n2)s1 | 0
Cc1ccc(NC(=O)CN2CCC(c3nc(-c4ccc(F)cc4)no3)CC2)cc1C | 0
CS(=O)(=O)c1ccc2nc(N(Cc3ccco3)C(=O)C3CCCCC3)sc2c1 | +
O=C(NCC1CCN(C(=O)c2cccnc2)CC1)c1cnccn1 | 0
O=C(Nc1cc2c3c(c1)CCN3C(=O)CC2)c1ccc2c(c1)OCO2 | 0
COc1nn(C)cc1C(=O)Nc1sc2c(c1-c1nc3ccccc3s1)CCN(C(C)=O)C2 | 0
CC(=O)Nc1ccc(C2=NN(C(=O)C(C)C)C(c3ccco3)C2)cc1 (stereo not given) | 0
COc1ccccc1-n1nnc(C(=O)NCC2COCCO2)c1-c1ccccn1 (stereo not given) | 0
